Compound activity from PubChem BioAssay.
Methyltransferases = Primary Screen for Target Class Profiling of Small Molecule Inhibitors of Methyltransferases; purified enzyme, MTase-Glo SAH luminescence; stronger effect = lower value; calls only at 40 µM; 3.9% of 25,000 active; AID 1745853, 2022; call rule not given here
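Each enzyme was reacted with SAM and its substrate, with compounds tested once at 40 uM; SAH formed was read by MTase-Glo luminescence.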
MTase-Glo ctr = detection enzyme interference, methyltransferase counter-screen; AID 1745851; MTase-Glo coupled enzymes, SAH conversion luminescence, no MTase; shares compounds with Methyltransferases; 6% of 180 active; Potency, µM (top dose mostly 57.3 µM), for inactives: at the top dose activity change, negative = inhibition, hits mostly inhibitors; active means well fitted inhibition curve with a large enough effect; further: potency means the concentration at half of the fitted maximal effect
Numbers without * were called inactive; i = inactive; ? = inconclusive; + = active, no number; [ ] = dose if it differs, or a comment. This excerpt belongs to a sample that is enriched for hits. On the % scale 0 is the no-effect control and ±100 the full control effect.

SMILES	Methyltransferases	others
Cc1ccsc1C(=O)N1CCN(c2cc(-c3cccs3)[nH]n2)CC1	i
COc1cccc(Cn2nc3n(Cc4ccccc4)c(=O)c4ccccc4n3c2=O)c1	i
CCOc1ccc(CN2C(=O)c3ccc(-c4ccco4)n3CC2(C)C(=O)NC2CCCC2)cc1 (stereo not drawn)	i
C=CC(=O)Nc1cccc(Oc2nc(Nc3ccc(N4CCN(C)CC4)cc3OC)ncc2Cl)c1	i
CC1(O)CC(O)C2C(C(=O)O)=COC(OC3OC(CO)C(O)C(O)C3OC(=O)/C=C/c3ccc(O)cc3)C21 (stereo not drawn)	i
CSc1ccc(CCN2C(=O)c3cc(-c4ccccc4)nn3CC2(C)C(=O)NCc2ccccc2)cc1 (stereo not drawn)	i
O=C(NCCCN1CCc2ccccc2C1)C1CCc2ncc(-c3ccc(F)cc3)n2C1 (stereo not drawn)	+	MTase-Glo ctr=-2%
COC(=O)C1=COC(OC2OC(CO)C(O)C(O)C2O)C2C1C=CC2(O)CO (stereo not drawn)	i
CC(C)=CC/C=C(\C)[C@H]1CC[C@]2(C)[C@@H]1[C@H](O)C[C@@H]1[C@@]3(C)CC[C@H](O)C(C)(C)[C@@H]3[C@@H](O[C@@H]3O[C@H](CO)[C@@H](O)[C@H](O)[C@H]3O)C[C@]12C	i
O=c1cc(-c2ccc(O)c(O)c2)oc2cc(O)cc(O)c12	i
Cc1cc(-c2nc3ccncc3[nH]2)c(C)[nH]1	+	MTase-Glo ctr=-3%[114 µM]
COC(=O)c1ncn2c1C(=O)N(Cc1ccc(OC)cc1)C(C)(C(=O)NC1CCCCCC1)C2 (stereo not drawn)	i
O=C(CCn1ccc2cc(S(=O)(=O)N3CCCC3)ccc21)NCc1ccccn1	i
COc1ccc(CNC(=O)CCc2nnc3n(Cc4ccc(Cl)cc4)c(=O)c4ccccc4n23)cc1	i
FC(F)(F)c1cccc(-c2nccn3c(C4CN(Cc5ccc6cn[nH]c6c5)C4)ncc23)c1	+	MTase-Glo ctr=-6%
C=CCc1ccc(O[C@@H]2O[C@H](CO)[C@@H](O)[C@H](O)[C@H]2O)c(O[C@@H]2O[C@H](CO)[C@@H](O)[C@H](O)[C@H]2O)c1	i
CCCCN1C(=O)c2ccccc2C(C(=O)NC2CC2)C12CCCCC2 (stereo not drawn)	i
CC1(C)CC[C@]2(C(=O)O)CC[C@]3(C)C(=CCC4[C@@]5(C)C(=O)C[C@H](O)[C@@](C)(CO)C5CC[C@]43C)[C@@H]2C1 (stereo partly drawn)	i
CC1=C[C@@H](CN(CC2CC2)CC2CC2)[C@H](C(C)C)C[C@H]1Cc1nc2ccncc2[nH]1	+	MTase-Glo ctr=35µM*
Cc1ccccc1CNC(=O)C1(C)Cc2ccccc2C(=O)N1Cc1cccc(C(F)(F)F)c1 (stereo not drawn)	i
CCCn1c(=O)c2ccc(C(=O)NCC(C)C)cc2n2c(SCC(N)=O)nnc12	i
CCOc1ccc(C(=O)Cn2nc3n(CCC(C)C)c(=O)c4ccccc4n3c2=O)cc1	i
CC(=O)Nc1c2n(c3ccc(F)cc13)CC(C)(C(=O)NC1CCCC1)N(Cc1ccccc1)C2=O (stereo not drawn)	i
O=C(NCc1cccc(F)c1)c1nc2c(o1)CCN(CC1CCCC1)CC2	+	MTase-Glo ctr=-2%[85.7 µM]
CCOc1ccccc1CNC(=O)c1cc2n(n1)CC(C)(C(=O)NC1CCCCCC1)N(C)C2=O (stereo not drawn)	i
SMILES	Methyltransferases	others
COc1ccc(-c2cc3n(n2)CC(C)(C(=O)NCc2ccccc2)N(c2cc(OC)cc(OC)c2)C3=O)cc1 (stereo not drawn)	i
COc1c2c(c(C)c3c1C(=O)OC3)OC1(C)CC(O)C34OC(OC)(OC3(C)C)C(O)CC4(C)C1C2 (stereo not drawn)	i
COc1ccc(-c2cc(-c3cnn(C)c3)cn3cncc23)cn1	+	MTase-Glo ctr=?
COc1ccc(CNC(=O)c2cc3n(n2)CC(C)(C(=O)NC2CCCCCC2)N(C)C3=O)c(OC)c1 (stereo not drawn)	i
CN1CCN(c2nc3c(c(=O)[nH]2)CCN(Cc2cn[nH]c2-c2ccc(F)cc2)CC3)CC1	i
COc1ccc(-c2nnn3c2nc(NCc2cccc(OC)c2)c2ccccc23)cc1	i
Cc1cccc(CCNC(=O)c2cc3n(n2)CC(C)(C(=O)NCc2ccc(F)cc2)N(C)C3=O)c1 (stereo not drawn)	i
Cc1ccc(N2C(=O)c3cc4ccccc4n3CC2(C)C(=O)NCCC(C)C)cc1C (stereo not drawn)	i
COc1ccc(CCN2C(=O)c3cc4ccccc4n3CC2(C)C(=O)NC2CCCCC2)cc1OC (stereo not drawn)	i
CCCCN1C(=O)c2cc3c(OC)ccc(OC)c3n2CC1(C)C(=O)NC1CCC(C)CC1 (stereo not drawn)	i
COc1ccnc(-c2nnc3ccc(Nc4cc(OC)c(OC)c(OC)c4)nn23)c1	+	MTase-Glo ctr=-4%[85.7 µM]
COc1ccc(-c2cc3n(n2)CC(C)(C(=O)NCc2ccccc2)N(Cc2ccccc2)C3=O)cc1 (stereo not drawn)	i
CC(C)CCNC(=O)C1(C)Cn2c(cc3ccccc32)C(=O)N1Cc1cccc(Cl)c1 (stereo not drawn)	i
COc1cccc(C2c3cccn3-c3sc4c(c3CN2C(=O)Nc2cc(C)ccc2OC)CCCC4)c1 (stereo not drawn)	i
COC(=O)C1(C)CCC2(C(=O)O)CCC3(C)C(=CCC4C5(C)CC(O)C(OC6OCC(O)C(O)C6O)C(C)(CO)C5CCC43C)C2C1 (stereo not drawn)	i
CCc1ccccc1NC(=O)N1CCn2c(C)ccc2C1CC (stereo not drawn)	i
Cn1nc(C2CCCNC2)c2c(C(=O)NC3CC3)cc(C3CC3)nc21 (stereo not drawn)	i
COc1ccccc1CN1C(=O)c2cc3oc(C)cc3n2CC1(C)C(=O)NC1CCCCCC1 (stereo not drawn)	i
c1ccc(CCN2CCNc3cc(NCc4cccnc4)ncc3C2)cc1	+	MTase-Glo ctr=?
CC1CCCN(c2nc3c(-c4ccccc4)nnn3c3ccccc23)C1 (stereo not drawn)	i
COc1ccc(Cn2c(=O)c3ccccc3n3c(-c4cccc(OC)c4)nnc23)cc1	i
CC(C)c1nccn1CCCNC(=O)c1ccc(N2CCCC(CO)C2)nc1 (stereo not drawn)	+	MTase-Glo ctr=1%
Cc1ccc(C(C)C)c(O[C@@H]2O[C@H](CO)[C@@H](O)[C@H](O)[C@H]2O)c1	i
CC(C)Cn1c(=O)c2ccc(C(=O)NC3CCCC3)cc2n2c(=O)n(Cc3ccccc3Cl)nc12	i
CC1CC(C)CN(S(=O)(=O)c2ccc3c(c2)oc(=O)n3CC(=O)N(C)Cc2ccco2)C1 (stereo not drawn)	i
SMILES	Methyltransferases	others
CC1CCC(NC(=O)C2(C)Cn3c(cc4sccc43)C(=O)N2CCCc2ccccc2)CC1 (stereo not drawn)	i
CCCn1c(=O)c2ccc(C(=O)NC(C)CC)cc2n2c(=O)[nH]nc12 (stereo not drawn)	i
Cc1noc(C)c1[S+](=O)([O-])N1CCn2c(nn(-c3ccc(C(F)(F)F)cc3)c2=O)C1	+	MTase-Glo ctr=-3%
O=C(Nc1ccc2c(N3CCOCC3)ncnc2c1)c1cccc(Cl)c1	+	MTase-Glo ctr=-1%
Cn1cc(CN2CCN(c3ccc(C#N)cn3)CC2)c(-c2ccccc2)n1	i
CN(Cc1ccccc1)C(=O)c1cc2n(n1)CC(C)(C(=O)NC1CCCCCC1)N(C)C2=O (stereo not drawn)	i
CN(C)CCNC(=O)c1ccnc(-c2nnc3ccc(N(C)c4ccccc4)nn23)c1	+	MTase-Glo ctr=-7%[85.7 µM]
COc1cc(F)ccc1-c1cc(-c2ccc(=O)[nH]c2)c2cncn2c1	+	MTase-Glo ctr=?
Clc1ccc2c(c1)C1C=CCC1C(c1cccc3ccccc13)N2 (stereo not drawn)	i
CN(C)CCN1C(=O)c2ccc(-c3ccco3)n2CC1(C)C(=O)NC1CCCCCC1 (stereo not drawn)	i
Cc1cccc(Cn2nc3n(C(C)C)c(=O)c4ccc(C(=O)NC(C)C)cc4n3c2=O)c1	i
O=C(NCC1CC1)c1nc2c(o1)CCN(CCCc1ccccc1)CC2	i
COc1ccc(S(=O)(=O)c2nnn3c2nc(Nc2ccc(C)cc2)c2ccccc23)cc1	i
Cc1ccc(CSc2nnc3n(CCCOC(C)C)c(=O)c4ccccc4n23)cc1	i
